According to PubChem BioAssay (EPA / NIEHS):
Several values for one entry are separate records, joined by “and”; a condition that tells them apart may be missing. Equal entries are not always repeated. Inconclusive results are not listed. Where a structure was tested more than once in an assay, its records may differ in their call. Activity calls are given as the source filed them. The calls were made as follows, unless noted: active = hit-call score of the fitted dose curve at least 0.9, where 1 is the maximum; inactive = score below 0.9.

These compounds were tested on E-selectin (Homo sapiens) (UniProt P16581) (assay: BSK_3C_Eselectin: BioMAP Diversity Plus: 3C Assay for Eselectin Biomarker Activity (AID 2283015;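 as to outcome: cell surface E-selectin protein quantified by ELISA 24 h after dosing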)). Conditions: primary human endothelial cells (HUVEC); actives raise or lower the signal.
Sequence of E-selectin (Homo sapiens) (P16581 whole entry, looked up): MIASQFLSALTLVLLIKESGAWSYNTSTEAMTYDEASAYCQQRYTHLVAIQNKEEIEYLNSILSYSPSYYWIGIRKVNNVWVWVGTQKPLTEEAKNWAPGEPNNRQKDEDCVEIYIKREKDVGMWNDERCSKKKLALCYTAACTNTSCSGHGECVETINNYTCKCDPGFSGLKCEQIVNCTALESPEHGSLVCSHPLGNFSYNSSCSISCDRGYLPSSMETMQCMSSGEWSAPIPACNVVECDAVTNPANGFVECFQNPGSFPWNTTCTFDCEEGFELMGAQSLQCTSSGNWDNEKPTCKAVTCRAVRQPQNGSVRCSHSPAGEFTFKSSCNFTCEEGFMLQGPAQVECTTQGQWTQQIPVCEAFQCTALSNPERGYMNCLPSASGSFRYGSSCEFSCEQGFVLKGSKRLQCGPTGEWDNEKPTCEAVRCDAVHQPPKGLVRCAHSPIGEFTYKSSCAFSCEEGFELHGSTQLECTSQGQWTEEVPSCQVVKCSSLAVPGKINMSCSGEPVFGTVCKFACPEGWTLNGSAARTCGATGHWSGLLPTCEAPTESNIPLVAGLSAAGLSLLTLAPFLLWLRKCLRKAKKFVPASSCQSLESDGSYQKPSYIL
Method in brief: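 Primary human umbilical vein endothelial cells (3C system) were dosed with chemical and cell-surface E-selectin measured by ELISA 24 h later. Bidirectional curve fitting used DMSO as negative control and baseline.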
With C=CC(=O)NC(C)(C)C the outcome was “inactive”.
With CC(C)CCCCCOC(=O)CS the outcome was “inactive”.
In the case of Oc1ccccc1Cc1ccccc1O, the outcome is reported as “inactive”.
C1CNCCN1 was tested, and the outcome was “inactive”.
C[N+](C)(C)CCCNS(=O)(=O)C(F)(F)C(F)(F)C(F)(F)C(F)(F)C(F)(F)C(F)(F)C(F)(F)C(F)(F)F was tested, and the outcome was “inactive”.
For CCCCC1C(=O)N(c2ccccc2)N(c2ccccc2)C1=O, the outcome was “inactive”.
c1ccc2sc(SSN3CCOCC3)nc2c1 was tested, and the AC50 was 11.8 µM (active).
O=C1CCCCCCCCCCCN1 was tested, and the outcome was “inactive”.
With O=C(Oc1ccccc1)c1ccccc1C(=O)Oc1ccccc1 the outcome was “inactive”.

The compounds below were run on Interleukin-1 alpha (IL1a), IL1A (gene 3552) (assay: BSK_BE3C_IL1a: BioMAP Diversity Plus: BE3C Assay for Interleukin-1 alpha (IL1a) Biomarker Activity (AID 2283016)). Conditions: primary human bronchial epithelial cells; actives raise or lower the signal.
Method in brief: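 Human primary bronchial epithelial cells (BE3C system) were dosed with compound and IL-1a measured by ELISA 24 h later. Activity was fitted bidirectionally against DMSO baseline; cytotoxicity was tracked in parallel cultures by SRB total-protein staining.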
With C=CC(=O)NC(C)(C)C the outcome was “inactive”.
For CC(C)CCCCCOC(=O)CS, the outcome was “inactive”.
In the case of Oc1ccccc1Cc1ccccc1O, the outcome is reported as “inactive”.
For C1CNCCN1, the outcome was “inactive”.
C[N+](C)(C)CCCNS(=O)(=O)C(F)(F)C(F)(F)C(F)(F)C(F)(F)C(F)(F)C(F)(F)C(F)(F)C(F)(F)F was tested, and the AC50 was 14.3 µM (active) and the outcome was “inactive”.
For CCCCC1C(=O)N(c2ccccc2)N(c2ccccc2)C1=O, the outcome was “inactive”.
With c1ccc2sc(SSN3CCOCC3)nc2c1 the outcome was “inactive”.
With O=C1CCCCCCCCCCCN1 the outcome was “inactive”.
With O=C(Oc1ccccc1)c1ccccc1C(=O)Oc1ccccc1 the outcome was “inactive”.

These compounds were tested on Monocyte Chemoattractant Protein-1 (MCP1), CCL2 (gene 6347) (assay: BSK_3C_MCP1: BioMAP Diversity Plus: 3C Assay for Monocyte Chemoattractant Protein-1 (MCP1) Biomarker Activity (AID 2283017)). Conditions: primary human endothelial cells (HUVEC); actives raise or lower the signal.
Method in brief: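 Primary human umbilical vein endothelial cells (3C system) were exposed to test chemical for 24 h, after which MCP-1 was quantified by ELISA. Activity was fitted bidirectionally against DMSO as negative control and baseline.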
C=CC(=O)NC(C)(C)C was tested, and the outcome was “inactive”.
For CC(C)CCCCCOC(=O)CS, the outcome was “inactive”.
For Oc1ccccc1Cc1ccccc1O, the AC50 was 1.72 µM (active) and the outcome was “inactive”.
C1CNCCN1 was tested, and the outcome was “inactive”.
In the case of C[N+](C)(C)CCCNS(=O)(=O)C(F)(F)C(F)(F)C(F)(F)C(F)(F)C(F)(F)C(F)(F)C(F)(F)C(F)(F)F, the AC50 is reported as 30 µM (active) and the outcome is reported as “inactive”.
With CCCCC1C(=O)N(c2ccccc2)N(c2ccccc2)C1=O the outcome was “inactive”.
c1ccc2sc(SSN3CCOCC3)nc2c1 was tested, and the AC50 was 14.2 µM (active).
For O=C1CCCCCCCCCCCN1, the outcome was “inactive”.
O=C(Oc1ccccc1)c1ccccc1C(=O)Oc1ccccc1 was tested, and the outcome was “inactive”.

What follows are compounds tested on Monocyte Chemoattractant Protein-1 (MCP1), CCL2 (gene 6347) (assay: BSK_4H_MCP1: BioMAP Diversity Plus: 4H Assay for Monocyte Chemoattractant Protein-1 (MCP1) Biomarker Activity (AID 2283018)). Conditions: primary human endothelial cells (HUVEC); actives raise or lower the signal.
Method in brief: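 Human umbilical vein endothelial cells (4H system) dosed with chemical; MCP-1 measured by ELISA 24 h after dosing. Bidirectional curve fitting against DMSO negative control as baseline; parallel SRB total-protein staining tracks overt cytotoxicity.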
C=CC(=O)NC(C)(C)C was tested, and the outcome was “inactive”.
In the case of CC(C)CCCCCOC(=O)CS, the outcome is reported as “inactive”.
With Oc1ccccc1Cc1ccccc1O the AC50 was 4.2 µM (active) and 10.9 µM (active).
With C1CNCCN1 the outcome was “inactive”.
With C[N+](C)(C)CCCNS(=O)(=O)C(F)(F)C(F)(F)C(F)(F)C(F)(F)C(F)(F)C(F)(F)C(F)(F)C(F)(F)F the outcome was “inactive”.
For CCCCC1C(=O)N(c2ccccc2)N(c2ccccc2)C1=O, the outcome was “inactive”.
c1ccc2sc(SSN3CCOCC3)nc2c1 was tested, and the AC50 was 4.41 µM (active).
For O=C1CCCCCCCCCCCN1, the outcome was “inactive”.
With O=C(Oc1ccccc1)c1ccccc1C(=O)Oc1ccccc1 the outcome was “inactive”.

Each compound was assayed on Human Leukocyte Antigen - DR isotype (HLADR), HLA-DRA (gene 3122) (assay: BSK_3C_HLADR: BioMAP Diversity Plus: 3C Assay for Human Leukocyte Antigen - DR isotype (HLADR) Biomarker Activity (AID 2283019;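 as to outcome: ELISA of cell-surface HLA-DR on HUVEC 24 h after dosing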)). Conditions: primary human endothelial cells (HUVEC); actives raise or lower the signal.
Method in brief: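 Primary human umbilical vein endothelial cells (3C system) were dosed with compound and cell-surface HLA-DR was quantified by ELISA at 24 h. Activity was fitted bidirectionally against DMSO as negative control and baseline.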
With C=CC(=O)NC(C)(C)C the outcome was “inactive”.
For CC(C)CCCCCOC(=O)CS, the outcome was “inactive”.
Oc1ccccc1Cc1ccccc1O was tested, and the outcome was “inactive”.
In the case of C1CNCCN1, the outcome is reported as “inactive”.
With C[N+](C)(C)CCCNS(=O)(=O)C(F)(F)C(F)(F)C(F)(F)C(F)(F)C(F)(F)C(F)(F)C(F)(F)C(F)(F)F the outcome was “inactive”.
With CCCCC1C(=O)N(c2ccccc2)N(c2ccccc2)C1=O the outcome was “inactive”.
In the case of c1ccc2sc(SSN3CCOCC3)nc2c1, the AC50 is reported as 5.37 µM (active).
With O=C1CCCCCCCCCCCN1 the outcome was “inactive”.
O=C(Oc1ccccc1)c1ccccc1C(=O)Oc1ccccc1 was tested, and the AC50 was 20 µM (active).

These compounds were tested on Interleukin-8 (IL8), CXCL8 (gene 3576) (assay: BSK_3C_IL8: BioMAP Diversity Plus: 3C Assay for Interleukin-8 (IL8) Biomarker Activity (AID 2283020)). Conditions: primary human endothelial cells (HUVEC); actives raise or lower the signal.
Method in brief: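 Primary human umbilical vein endothelial cells (3C system) were exposed to test chemical for 24 h, then IL-8 was quantified by ELISA. Responses were fitted bidirectionally against DMSO vehicle as baseline.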
With C=CC(=O)NC(C)(C)C the outcome was “inactive”.
For CC(C)CCCCCOC(=O)CS, the outcome was “inactive”.
For Oc1ccccc1Cc1ccccc1O, the outcome was “inactive”.
C1CNCCN1 was tested, and the outcome was “inactive”.
With C[N+](C)(C)CCCNS(=O)(=O)C(F)(F)C(F)(F)C(F)(F)C(F)(F)C(F)(F)C(F)(F)C(F)(F)C(F)(F)F the AC50 was 44.3 µM (active) and the outcome was “inactive”.
CCCCC1C(=O)N(c2ccccc2)N(c2ccccc2)C1=O was tested, and the outcome was “inactive”.
With c1ccc2sc(SSN3CCOCC3)nc2c1 the outcome was “inactive”.
O=C1CCCCCCCCCCCN1 was tested, and the outcome was “inactive”.
For O=C(Oc1ccccc1)c1ccccc1C(=O)Oc1ccccc1, the outcome was “inactive”.

These compounds were tested on Monokine induced gamma interferon (MIG), CXCL9 (gene 4283) (assay: BSK_3C_MIG: BioMAP Diversity Plus: 3C Assay for Monokine induced gamma interferon (MIG) Biomarker Activity (AID 2283021)). Conditions: primary human endothelial cells (HUVEC); actives raise or lower the signal.
Method in brief: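 Primary human umbilical vein endothelial cells in the 3C system were exposed to chemical for 24 h, after which MIG was quantified by ELISA. Activity was fitted bidirectionally against DMSO as negative control and baseline.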
C=CC(=O)NC(C)(C)C was tested, and the outcome was “inactive”.
CC(C)CCCCCOC(=O)CS was tested, and the outcome was “inactive”.
For Oc1ccccc1Cc1ccccc1O, the outcome was “inactive”.
With C1CNCCN1 the outcome was “inactive”.
C[N+](C)(C)CCCNS(=O)(=O)C(F)(F)C(F)(F)C(F)(F)C(F)(F)C(F)(F)C(F)(F)C(F)(F)C(F)(F)F was tested, and the outcome was “inactive”.
With CCCCC1C(=O)N(c2ccccc2)N(c2ccccc2)C1=O the outcome was “inactive”.
For c1ccc2sc(SSN3CCOCC3)nc2c1, the outcome was “inactive”.
With O=C1CCCCCCCCCCCN1 the outcome was “inactive”.
In the case of O=C(Oc1ccccc1)c1ccccc1C(=O)Oc1ccccc1, the outcome is reported as “inactive”.

Each compound was assayed against human Vitamin D Receptor (VDR), VDR (gene 7421) (UniProt P11473) (assay: ATG_VDR_TRANS: Attagene TRANS-FACTORIAL HepG2 Assay for human Vitamin D Receptor (VDR) (AID 2283022; active = hit-call score of the fitted dose curve at least 0.9, where 1 is the maximum)). Conditions: not given.
Sequence of human Vitamin D Receptor (VDR), VDR (gene 7421) (P11473 whole entry, looked up, the tested form may be a part): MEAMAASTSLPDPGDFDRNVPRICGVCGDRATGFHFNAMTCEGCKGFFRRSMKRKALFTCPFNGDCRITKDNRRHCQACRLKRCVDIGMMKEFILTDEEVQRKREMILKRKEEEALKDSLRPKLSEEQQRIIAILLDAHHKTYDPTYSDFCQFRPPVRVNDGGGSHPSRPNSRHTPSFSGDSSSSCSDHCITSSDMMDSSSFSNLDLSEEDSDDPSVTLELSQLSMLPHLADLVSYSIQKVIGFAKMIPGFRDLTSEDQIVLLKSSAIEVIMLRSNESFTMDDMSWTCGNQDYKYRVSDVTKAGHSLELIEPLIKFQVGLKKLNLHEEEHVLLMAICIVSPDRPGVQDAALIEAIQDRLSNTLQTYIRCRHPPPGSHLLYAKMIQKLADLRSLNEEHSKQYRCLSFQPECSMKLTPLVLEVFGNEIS
Method in brief: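 HepG2 cells were transiently transfected with multiple GAL4-UAS reporter units, so signal reflects exogenous chimeric receptor-Gal4 activity. After 24 h compound exposure, reporter mRNA was measured by RT-PCR, fluorescent labelling and capillary electrophoresis, fitted for gain of signal versus DMSO.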
O=C(O)C1CCC(C(=O)O)CC1 (configuration not stated) was tested, and the outcome was “inactive”.
With NC(=O)Nc1ccccc1 the outcome was “inactive”.
With CCN1CCCC1=O the outcome was “inactive”.
With COc1ccc(-c2coc3cc(O)cc(O)c3c2=O)cc1 the outcome was “inactive”.
For C=CC(C)(CCC=C(C)C)OC(=O)C=Cc1ccccc1 (configuration not stated), the outcome was “inactive”.
For C=CC(=O)NC(C)(C)C, the outcome was “inactive”.
In the case of Nc1ccc(C(=O)OCCCOC(=O)c2ccc(N)cc2)cc1, the outcome is reported as “inactive”.
Oc1ccccc1Cc1ccccc1O was tested, and the outcome was “inactive”.
For CCCCC/C=C\C/C=C\CCCCCCCC(=O)O, the outcome was “inactive”.
In the case of CC(C)COC(=O)CC(C(=O)OCC(C)C)S(=O)(=O)O (configuration not stated), the outcome is reported as “inactive”.
For CCc1cccc(CC)c1, the outcome was “inactive”.
In the case of CC(C)(C)NC(=O)[C@H]1CC[C@H]2[C@@H]3CC[C@H]4NC(=O)C=C[C@]4(C)[C@H]3CC[C@]12C, the outcome is reported as “inactive”.
In the case of C[N+](C)(C)CCCNS(=O)(=O)C(F)(F)C(F)(F)C(F)(F)C(F)(F)C(F)(F)C(F)(F)C(F)(F)C(F)(F)F, the outcome is reported as “inactive”.
For CCCCCCO, the outcome was “inactive”.
In the case of CCCCC1C(=O)N(c2ccccc2)N(c2ccccc2)C1=O, the outcome is reported as “inactive”.
In the case of c1ccc2sc(SSN3CCOCC3)nc2c1, the outcome is reported as “inactive”.
With CCCCCCOc1ccc(N)cc1 the outcome was “inactive”.
For CCOB(OCC)OCC, the outcome was “inactive”.
In the case of CC1(C)[C@@H]2CC[C@@]1(C)C(=O)C2, the outcome is reported as “inactive”.
CCCC=C(C=O)CC was tested, and the outcome was “inactive”.
For O=C(O)c1ccc2c(c1)C(=O)OC2=O, the outcome was “inactive”.
For CC1CCC(=O)C1=O (configuration not stated), the outcome was “inactive”.
In the case of CCCCCCCCCCCCCCCCCCOS(=O)(=O)O, the AC50 is reported as 119 µM (active).
In the case of CC1CC(=O)CC(C)(C)C1 (configuration not stated), the outcome is reported as “inactive”.
For Oc1ccc(-c2ccccc2)c(Cl)c1, the outcome was “inactive”.
